± gives the standard deviation of the averaged measurements.
Columns and labels:
Drosophila melanogaster [1] = test: olfactory response index (dipstick assay) (fraction of flies (RI; 1 aversion, 0.5 indifferent, 0 attraction)); higher = stronger aversion to the odorant; settings: odorant concentration: 1% v/v, male
Drosophila melanogaster [2] = test: as above; settings: odorant concentration: 1% v/v, female
[3] = genotype (tubulin-GAL4 x UAS-RNAi line; control = progenitor): A5
[4] = genotype (tubulin-GAL4 x UAS-RNAi line; control = progenitor): control
[5] = genotype (tubulin-GAL4 x UAS-RNAi line; control = progenitor): obp 18a
[6] = genotype (tubulin-GAL4 x UAS-RNAi line; control = progenitor): obp 22a
[7] = genotype (tubulin-GAL4 x UAS-RNAi line; control = progenitor): obp 28a
[8] = genotype (tubulin-GAL4 x UAS-RNAi line; control = progenitor): obp 56a
[9] = genotype (tubulin-GAL4 x UAS-RNAi line; control = progenitor): obp 56c
[10] = genotype (tubulin-GAL4 x UAS-RNAi line; control = progenitor): obp 56f
[11] = genotype (tubulin-GAL4 x UAS-RNAi line; control = progenitor): obp 57a
[12] = genotype (tubulin-GAL4 x UAS-RNAi line; control = progenitor): obp 57b
[13] = genotype (tubulin-GAL4 x UAS-RNAi line; control = progenitor): obp 58c
[14] = genotype (tubulin-GAL4 x UAS-RNAi line; control = progenitor): obp 59a
[15] = genotype (tubulin-GAL4 x UAS-RNAi line; control = progenitor): obp 83a
[16] = genotype (tubulin-GAL4 x UAS-RNAi line; control = progenitor): obp 83c
[17] = genotype (tubulin-GAL4 x UAS-RNAi line; control = progenitor): obp 93a
[18] = genotype (tubulin-GAL4 x UAS-RNAi line; control = progenitor): obp 99b
[19] = genotype (tubulin-GAL4 x UAS-RNAi line; control = progenitor): obp 56h
[20] = genotype (tubulin-GAL4 x UAS-RNAi line; control = progenitor): obp 58b

SMILES | olfactory response index (Drosophila melanogaster [1]; [3]) | olfactory response index (Drosophila melanogaster [1]; [4]) | olfactory response index (Drosophila melanogaster [1]; [5]) | olfactory response index (Drosophila melanogaster [1]; [6]) | olfactory response index (Drosophila melanogaster [1]; [7]) | olfactory response index (Drosophila melanogaster [1]; [8]) | olfactory response index (Drosophila melanogaster [1]; [9]) | olfactory response index (Drosophila melanogaster [1]; [10]) | olfactory response index (Drosophila melanogaster [1]; [11]) | olfactory response index (Drosophila melanogaster [1]; [12]) | olfactory response index (Drosophila melanogaster [1]; [13]) | olfactory response index (Drosophila melanogaster [1]; [14]) | olfactory response index (Drosophila melanogaster [1]; [15]) | olfactory response index (Drosophila melanogaster [1]; [16]) | olfactory response index (Drosophila melanogaster [1]; [17]) | olfactory response index (Drosophila melanogaster [1]; [18]) | olfactory response index (Drosophila melanogaster [1]; [19]) | olfactory response index (Drosophila melanogaster [2]; [3]) | olfactory response index (Drosophila melanogaster [2]; [4]) | olfactory response index (Drosophila melanogaster [2]; [5]) | olfactory response index (Drosophila melanogaster [2]; [6]) | olfactory response index (Drosophila melanogaster [2]; [7]) | olfactory response index (Drosophila melanogaster [2]; [8]) | olfactory response index (Drosophila melanogaster [2]; [9]) | olfactory response index (Drosophila melanogaster [2]; [10]) | olfactory response index (Drosophila melanogaster [2]; [11]) | olfactory response index (Drosophila melanogaster [2]; [12]) | olfactory response index (Drosophila melanogaster [2]; [20]) | olfactory response index (Drosophila melanogaster [2]; [13]) | olfactory response index (Drosophila melanogaster [2]; [14]) | olfactory response index (Drosophila melanogaster [2]; [15]) | olfactory response index (Drosophila melanogaster [2]; [16]) | olfactory response index (Drosophila melanogaster [2]; [17]) | olfactory response index (Drosophila melanogaster [2]; [18]) | olfactory response index (Drosophila melanogaster [2]; [19])
CC(=O)OCCC(C)C [isoamyl acetate] | 0.156 ± 0.046 | 0.228 ± 0.095 | 0.362 ± 0.29 | 0.238 ± 0.1 | 0.237 ± 0.067 | 0.419 ± 0.15 | 0.373 ± 0.16 | 0.58 ± 0.23 | 0.192 ± 0.015 | 0.215 ± 0.071 | 0.173 ± 0.11 | 0.629 ± 0.17 | 0.339 ± 0.15 | 0.321 ± 0.13 | 0.343 ± 0.14 | 0.23 ± 0.083 | 0.348 ± 0.16 | 0.442 ± 0.16 | 0.707 ± 0.066 | 0.34 ± 0.095 | 0.625 ± 0.1 | 0.488 ± 0.25 | 0.665 ± 0.19 | 0.832 ± 0.067 | 0.497 ± 0.18 | 0.465 ± 0.13 | 0.583 ± 0.29 | 0.364 ± 0.2 | 0.471 ± 0.14 | 0.733 ± 0.07 | 0.594 ± 0.099 | 0.6 ± 0.054 | 0.702 ± 0.097 | 0.499 ± 0.14 | 0.659 ± 0.12
CCC=O [propanal] | 0.408 ± 0.047 | 0.158 ± 0.045 | 0.029 ± 0.031 | 0.1 ± 0.017 | 0.165 ± 0.13 | 0.111 ± 0.025 | 0.0917 ± 0.11 | 0.119 ± 0.083 | 0.0926 ± 0.076 | 0.254 ± 0.19 | 0.0938 ± 0.037 | 0.498 ± 0.047 | 0.164 ± 0.14 | 0.238 ± 0.095 | 0.289 ± 0.13 | 0.112 ± 0.019 | 0.233 ± 0.08 | 0.637 ± 0.17 | 0.467 ± 0.19 | 0.4 ± 0.18 | 0.583 ± 0.12 | 0.523 ± 0.039 | 0.24 ± 0.21 | 0.479 ± 0.049 | 0.333 ± 0.22 | 0.572 ± 0.086 | 0.66 ± 0.036 | 0.625 ± 0.097 | 0.305 ± 0.24 | 0.611 ± 0.11 | 0.312 ± 0.14 | 0.662 ± 0.086 | 0.688 ± 0.087 | 0.461 ± 0.039 | 0.356 ± 0.19
OCCc1ccccc1 [2-phenylethanol] | 0.116 ± 0.078 | 0.0893 ± 0.051 | 0.0701 ± 0.021 | 0.0651 ± 0.059 | 0.163 ± 0.03 | 0.0222 ± 0.021 | 0.0551 ± 0.048 | 0.0672 ± 0.04 | 0.0379 ± 0.021 | 0.138 ± 0.096 | 0.125 ± 0.076 | 0.155 ± 0.067 | 0.132 ± 0.06 | 0.127 ± 0.051 | 0.135 ± 0.043 | 0.0352 ± 0.025 | 0.106 ± 0.049 | 0.396 ± 0.15 | 0.5 ± 0.2 | 0.117 ± 0.066 | 0.403 ± 0.12 | 0.526 ± 0.051 | 0.299 ± 0.11 | 0.367 ± 0.17 | 0.414 ± 0.076 | 0.128 ± 0.068 | 0.379 ± 0.17 | 0.381 ± 0.17 | 0.166 ± 0.08 | 0.258 ± 0.074 | 0.414 ± 0.058 | 0.437 ± 0.14 | 0.422 ± 0.2 | 0.0815 ± 0.14 | 0.258 ± 0.2
C=C(C)[C@H]1CC=C(C)C(=O)C1 [(S)-carvone] | 0.57 ± 0.068 | 0.456 ± 0.062 | 0.22 ± 0.068 | 0.372 ± 0.058 | 0.384 ± 0.14 | 0.142 ± 0.051 | 0.186 ± 0.057 | 0.525 ± 0.15 | 0.277 ± 0.15 | 0.4861 ± 0.0015 | 0.468 ± 0.1 | 0.657 ± 0.13 | 0.304 ± 0.27 | 0.555 ± 0.19 | 0.382 ± 0.14 | 0.171 ± 0.066 | 0.504 ± 0.17 | 0.729 ± 0.063 | 0.65 ± 0.074 | 0.558 ± 0.053 | 0.775 ± 0.06 | 0.651 ± 0.073 | 0.357 ± 0.1 | 0.678 ± 0.2 | 0.676 ± 0.1 | 0.613 ± 0.085 | 0.73 ± 0.15 | 0.49 ± 0.07 | 0.597 ± 0.064 | 0.739 ± 0.031 | 0.589 ± 0.045 | 0.398 ± 0.079 | 0.715 ± 0.056 | 0.468 ± 0.041 | 0.683 ± 0.086
